Gal4-VP16 FLuc = inhibits Gal4-VP16 luciferase reporter, ROR gamma counter-screen. AID 2546. Potency, µM (titrated, usually from 53.6 µM), inactives show top-dose activity, negative = inhibition, most hits filed as inhibitors. hit rate 3.5% among 310,000. Drosophila S2 Gal4-VP16 UAS-luciferase, luminescence, 20 h;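 note: Gal4-VP16 expression switched on by copper sulfate through the metallothionein promoter; potency is the fitted concentration of half-maximal effect; nearly all actives have a fitted effect of over 50% in size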
DT40 TDP1 CPT = DT40-hTDP1 cell growth loss with CPT. Potency, µM (series often up to 46.2 µM), without a hit: at the top dose activity change, negative = growth inhibition, actives largely listed as inhibitors. AID 686979. chicken DT40 Tdp1-/-;hTDP1 cells + 20 nM CPT, ATP luminescence, 48 h. hit rate 12% among 420,000; note: potency is the fitted concentration of half-maximal effect; nearly all actives have a fitted effect of over 55% in size
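Cell growth measured by CellTiter-Glo luminescence after a minimum 48 h, 37 C compound exposure with 20 nM CPT in Tdp1-knockout DT40 cells stably expressing hTDP1, seeded 400/well; qHTS titration format.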
DT40 TDP1 no CPT = qHTS for Inhibitors of human tyrosyl-DNA phosphodiesterase 1 (TDP1): qHTS in cells in absence of CPT. DT40 Tdp1-/- hTDP1 cells, no CPT, ATP luminescence, 48 h. AID 686978, 2013. hit rate 15% among 420,000. Potency, µM (highest dose often 46.2 µM), for the others: at the highest dose activity change, negative = growth inhibition, hits mostly inhibitors; note: potency is the fitted concentration of half-maximal effect; nearly all actives have a fitted effect of over 55% in size
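Luminescent ATP content (CellTiter-Glo) served as the growth readout. Knockout chicken DT40 cells expressing human TDP1 were exposed to compounds without camptothecin for a minimum 48 hr at 37 °C.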
LDHA block = blocks human lactate dehydrogenase A; purified LDHA, NADH/diaphorase-resazurin fluorescence; stronger effect = lower value; hit rate 0.15% among 480,000; P00338; activity change, % (values are at about 110 or 230 µM); AID 1347041; in the data active = activity change below about -30%; inconclusive = mostly about -25% to -30%;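 note: plate controls were DMSO wells for no effect and wells without enzyme for full effect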
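Remaining NADH was detected by diaphorase (0.133 mg/mL) converting 37 µM resazurin to fluorescent resorufin, read at 0 and 20 minutes. The preceding 5-minute room-temperature reaction used 2 nM LDHA, 0.2 mM sodium pyruvate and 0.06 mM NADH at pH 7.4.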
RORgamma inh = blocks mouse ROR gamma transcriptional activity; Drosophila S2 Gal4-RORgamma UAS-luciferase reporter, 20 h; hit rate 5.4% among 310,000; AID 2551; Potency, µM (highest dose often 53.6 µM), for inactives: at the top dose activity change, negative = inhibition, usual class: inhibitors; note: potency is the fitted concentration of half-maximal effect; nearly all actives have a fitted effect of over 60% in size
Target sequence (P51450 whole entry, looked up, the tested form may be a part): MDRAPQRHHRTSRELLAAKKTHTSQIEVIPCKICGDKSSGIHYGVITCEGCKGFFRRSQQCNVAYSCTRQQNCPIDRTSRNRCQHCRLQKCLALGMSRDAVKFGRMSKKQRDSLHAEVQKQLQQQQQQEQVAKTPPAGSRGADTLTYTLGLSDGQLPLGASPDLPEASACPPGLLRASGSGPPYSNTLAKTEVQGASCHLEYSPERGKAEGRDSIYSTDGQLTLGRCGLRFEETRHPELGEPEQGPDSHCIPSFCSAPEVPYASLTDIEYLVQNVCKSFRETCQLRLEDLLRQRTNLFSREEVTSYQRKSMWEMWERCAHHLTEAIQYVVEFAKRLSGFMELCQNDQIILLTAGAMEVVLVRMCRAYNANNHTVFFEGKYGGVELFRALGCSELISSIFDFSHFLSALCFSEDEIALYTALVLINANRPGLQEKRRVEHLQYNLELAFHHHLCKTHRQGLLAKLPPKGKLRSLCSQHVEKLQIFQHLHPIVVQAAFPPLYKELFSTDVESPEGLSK
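In this cell-based reporter format, copper sulfate (700 uM final) drives Gal4–ROR gamma fusion expression from a metallothionein promoter in Drosophila Schneider cells; compounds preincubated 1 hr, reporter read after 20 hr at ambient temperature.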
IL-1B inflam inh = inflammasome signaling inhibition, IL-1 beta readout; THP-1 LPS/ATP IL-1B secretion, AlphaLISA, 16 h; stronger effect = lower value; AID 743279; activity change, % at 57.5 µM; hit rate 4.7% among 360,000; in the data active = activity change below about -50%; inconclusive = mostly about -30% to -49%
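Secreted IL-1B measured by AlphaLISA bead assay after 16 h compound exposure of THP-1 cells; compounds (final up to 57.5 uM) added 1 h before LPS (250 ng/mL) and ATP (1.25 mM) stimulation; lower signal means less secretion.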
Numbers without * were called inactive; ? = inconclusive; · = not tested or not shown; [ ] = dose if it differs, or a comment. Sampled rows, rich in hits. Any-hit rate of the full collection: about 18%. Unless noted, calls come from the whole dose curve; as a rule, active = well fitted curve in the direction sought with a large enough effect; inconclusive = small, poorly fitted or top-dose-only effect, or another doubt; inactive = no such curve, though single readings can be large; an effect the other way counts as inactive or inconclusive. Unless noted, % is set by controls: 0 for no effect and ±100 for the full control effect.

SMILES	Gal4-VP16 FLuc	DT40 TDP1 CPT	DT40 TDP1 no CPT	LDHA block	RORgamma inh	IL-1B inflam inh
Cc1ccccc1CSc1nc2nccnc2c(=O)n1Cc1ccc2c(c1)OCO2	·	·	·	8	·	·
CCCCCNS(=O)(=O)c1ccc(N2CCCCS2(=O)=O)cc1	·	16µM*	18µM*	-1	·	·
C#CCN(CC(=O)NC(=O)NC)C1CCCCC1	·	·	·	12	·	·
O=C(Nc1ncccc1O)c1ccc(OCC2CCCO2)cc1 (stereo unspecified)	?	?	-25%	3	10µM*	107
COc1cc(-c2nc3ccc(Cl)cn3c2Nc2ccc3c(c2)OCO3)cc(OC)c1O	·	·	·	14	·	·
O=C(NN1CCOCC1)c1cc(-c2ccc(Cl)c(Cl)c2)nc2ccccc12	-7%	?	1.3µM*	-3	3%	-17
C[N+]1(CCC(=O)c2ccccc2)CCCCC1	-15%	3.3µM*	2.6µM*	-8	-7%	6
COc1ccccc1Nc1nn2c(=O)c3ccc(C(=O)NCCC4=CCCCC4)cc3nc2s1	·	1.5µM*	3.3µM*	-2	·	·
Nc1nc(Nc2cccc(F)c2)sc1C(=O)c1ccccc1Cl	·	·	·	-4	·	·
COc1ccc(C2CC(c3c(-c4ccccc4)c4cc(Cl)ccc4[nH]c3=O)=NN2C(=O)CCC(=O)O)cc1 (stereo unspecified)	-4%	1%	1%	-20	-1%	-5
Cc1nc(CN2CCN(C(=O)NCCc3ccccn3)CC2)cs1	·	·	·	3	·	·
Cc1c(O)ccc2c(CN3CCCCC3C)cc(=O)oc12 (stereo unspecified)	·	·	·	2	·	·
O=C(CNC(=S)NC(=O)c1ccc(F)cc1)c1ccccc1	-17%	14%	-23%	-2	11µM*	-6
CN(C)NC(=S)Nc1ccc(Cl)cc1	2.2µM*	-14%	-7%	-15	?	-3
Cc1ccc(O)c(NC(=S)NC(=O)CC(C)C)c1	?	-7%	?	-5	?	?
O=C(Oc1ccccc1)N1CCC2(CC1)CN(c1ccccc1)C2	-17%	?	?	·	41%	·
CC1CCc2[nH]c3ccc(C(=O)N(C)CC(=O)Nc4ccccc4Cl)cc3c2C1 (stereo unspecified)	·	?	15µM*	4	·	-24
CCCCn1c(=O)[nH]c(=O)c2c1nc(CCc1ccccc1)c(=O)n2CCCC	·	·	·	0	·	·
CC1CCN(C(=S)NC(=O)c2ccco2)CC1	6.3µM*	0%	6%	-1	4µM*	20
CN(C)CCNC(=S)Nc1ccccc1C(C)(C)C	10%	0%	-17%	-4	-22%	-14
CC(=O)N1CCN(C(=S)c2cccc([N+](=O)[O-])c2)CC1	3%	-11%	-9%	0	-1%	14
Cc1sc2nc(SCC(=O)N3CCCCC3)[nH]c(=O)c2c1C	-10%	-12%	-9%	1	12%	26
Cc1cc(C)c2c(=N)c3ccccc3n(CCCCCCCCn3c4ccccc4c(=N)c4c(C)cc(C)nc43)c2n1	·	10µM*	?	5	·	-52*
COc1ccc(CCN2C(=O)N(c3ccc(F)cc3)C(=O)C2CC(=O)Nc2ccccc2)cc1OC (stereo unspecified)	·	?	-24%	3	·	·
CCCCC(=O)Nc1nnc(-c2ccco2)o1	-10%	4%	0%	0	-10%	11
SMILES	Gal4-VP16 FLuc	DT40 TDP1 CPT	DT40 TDP1 no CPT	LDHA block	RORgamma inh	IL-1B inflam inh
Cc1cccc(OCCn2c(CN3CCOCC3)nc3scc(-c4cccs4)c3c2=O)c1	·	·	·	-16	·	·
Cc1cccc(C(=O)NCC(=O)N2CCCC2c2ccccc2)c1 (stereo unspecified)	·	·	·	-1	·	·
Cc1ccccc1N(CC(=O)Nc1ccccc1C(=O)NCc1ccco1)S(=O)(=O)c1ccccc1	-1%	?	16µM*	-4	?	-3
CCC(=O)O[C@@]1(C(=O)CCl)[C@@H](C)C[C@@H]2[C@H]3CCC4=CC(=O)C=C[C@@]4(C)[C@]3(F)[C@@H](O)C[C@@]21C	9%[17 µM]	·	·	·	?	·
Cc1ccc(S(=O)(=O)N2C[C@H]3N(C(=O)OC(C)C)N(C(=O)OC(C)C)C[C@H](OC(=O)NCC4CCCCC4)[C@@]3(O)C2)cc1	·	21µM*	26µM*	3	·	-17
COc1ccc(N(CC(=O)NCCOc2ccccc2)S(=O)(=O)c2ccc(C)cc2)cc1	?	?	21µM*	-9	-43%	-22
CN(C)c1ccc(/C=C/c2ccnc3c(Cl)cccc23)cc1	·	11µM*	7.9µM*	·	·	·
CN1C(=O)c2c(sc3c2CC(C)(C)SC3)N2CCN=C12	-3%	21µM*	21µM*	-2	11%	-8
CCCCN1C[C@H](Cc2ccccc2)[C@@H](CC(=O)Nc2ccc(OC)cc2)C1=O	·	0%	2%	-6	·	-22
CC(=O)NCc1ccc(C(=O)OC(C)C(=O)C23CC4CC(CC(C4)C2)C3)cc1 (stereo unspecified)	·	·	·	7	·	·
CN(CC(=O)Nc1ccc(Cl)c(C(F)(F)F)c1)C(=O)c1cnccn1	·	?	?	0	·	-24
CCOc1cc(N2CCOCC2)c(OCC)cc1NC(=O)Cc1ccc(OC)c(OC)c1	-23%	?	23µM*	28	36%	0
CCCc1ccc(NC(=O)Cn2cnc3c2c(=O)n(C)c(=O)n3C)cc1	·	·	·	-1	·	·
COC(=O)[C@]12CCCCC=C1N(CCC1=CCCCC1)C(=O)[C@H](CC(=O)N1CCCC1)C2	·	?	16µM*	-2	·	-3
CCn1nnc2cc(C(=O)Nc3cccc(C)c3C)ccc21	·	10µM*	15µM*	-12	·	·
CC(=O)c1c(C)[nH]c(C(=O)COc2cc(C)ccc2C(C)C)c1C	-2%	8.2µM*	4.6µM*	0	14%	39
COc1cccc(-c2cnc3c(NC(C)=O)cc(-c4ccccc4OC)cn23)c1	·	18µM*	16µM*	1	·	0
CCSc1nnc2c(n1)OC(C)(C)Nc1ccccc1-2	-6%	-22%	?	3	?	20
COc1ccccc1C1CC(c2c(-c3ccccc3)c3cc(Cl)ccc3[nH]c2=O)=NN1S(C)(=O)=O (stereo unspecified)	-28%	26µM*	29µM*	-2	30%	-11
CCN(c1ccccc1)S(=O)(=O)c1ccc(C(=O)N(CCCN(C)C)c2nc3c(C)cccc3s2)cc1	?	?	?	-4	?	-71*
CCCC1([C@H](O)C/C=C/[C@H]2[C@H](O)CC(=O)[C@@H]2CCCCCCC(=O)OC)CCC1	?	15µM*	11µM*	·	-36%	·
CCN(CC)c1ccc2cc(-c3nc(-c4ccccc4F)no3)c(=O)oc2c1	·	-16%	?	1	·	·
CCCCCN1C(C(=O)c2ccccc2)=C(NC(=O)c2ccccc2Cl)c2ccccc2S1(=O)=O	·	?	8.2µM*	0	·	·

Source: PubChem BioAssay
